POLI inh: inhibitors of human DNA polymerase iota. AID 588590. 390,000 tested, 1% active. Potency, µM (top dose mostly 115 µM), for the others: top-dose activity, negative = inhibition, usual class: inhibitors. Pol iota fluorescent replication assay, 10 min
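Pol iota at 10 nM preincubated 15 min with compounds at room temperature; reaction started with fluorescent substrate, 50 nM final. Fluorescence read kinetically at 0 and 10 min; buffer-only wells as negative control.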
Pol kappa inh: blocks human DNA polymerase kappa activity | Q9UBT6 | purified Pol kappa, fluorescent DNA synthesis assay, 10 min | Potency, µM (doses to about 107 µM), for the others: top-dose activity, negative = inhibition, usual class: inhibitors | 400,000 tested, 0.53% active | AID 588579; note: % is set by controls: 0 for no effect and ±100 for the full control effect
Target sequence (Q9UBT6 whole entry, looked up): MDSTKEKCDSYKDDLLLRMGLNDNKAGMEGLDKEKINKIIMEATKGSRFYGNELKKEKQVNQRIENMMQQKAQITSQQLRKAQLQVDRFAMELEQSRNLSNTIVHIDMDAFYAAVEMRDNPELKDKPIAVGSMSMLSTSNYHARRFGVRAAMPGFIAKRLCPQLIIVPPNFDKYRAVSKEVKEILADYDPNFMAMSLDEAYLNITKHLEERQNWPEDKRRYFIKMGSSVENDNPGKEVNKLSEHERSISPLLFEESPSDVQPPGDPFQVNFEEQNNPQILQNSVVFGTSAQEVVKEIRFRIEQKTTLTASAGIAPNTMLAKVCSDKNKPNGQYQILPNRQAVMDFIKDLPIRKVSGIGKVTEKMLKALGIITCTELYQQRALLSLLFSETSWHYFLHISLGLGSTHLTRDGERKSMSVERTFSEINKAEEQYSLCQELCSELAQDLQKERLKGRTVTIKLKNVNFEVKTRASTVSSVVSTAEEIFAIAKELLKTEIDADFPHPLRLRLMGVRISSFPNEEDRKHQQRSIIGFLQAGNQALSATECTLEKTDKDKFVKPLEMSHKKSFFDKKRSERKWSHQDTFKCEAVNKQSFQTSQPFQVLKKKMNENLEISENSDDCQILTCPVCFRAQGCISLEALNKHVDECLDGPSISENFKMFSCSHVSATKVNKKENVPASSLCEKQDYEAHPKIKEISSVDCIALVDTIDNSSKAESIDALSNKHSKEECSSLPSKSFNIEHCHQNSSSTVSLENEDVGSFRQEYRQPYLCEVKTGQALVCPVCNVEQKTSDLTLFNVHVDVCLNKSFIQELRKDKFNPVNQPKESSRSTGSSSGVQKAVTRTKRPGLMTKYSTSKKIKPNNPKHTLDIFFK
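10 nM Pol kappa preincubated 15 min at room temperature with compounds, then reaction started with substrate at 50 nM final. Fluorescence read kinetically at 0 and 10 min; buffer-only wells served as negative control.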
FEN1 inhibitor: inhibitors of human flap endonuclease 1. Potency, µM (series often up to 114 µM), for the others: at the top dose activity change, negative = inhibition, hits mostly inhibitors. Recombinant FEN1 flap cleavage, fluorescence, 15 min. 390,000 tested, 0.35% active; note: % is set by controls: 0 for no effect and ±100 for the full control effect; nearly all actives have a fitted effect of over 65% in size
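Compounds are tested as a concentration series against 10 nM FEN1; after a 15 min room-temperature preincubation, 50 nM substrate starts cleavage, with plate reads at 0 and 15 min. Normalized responses are fitted by a Hill equation.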
POLB inh: inhibitors of human DNA polymerase beta | P06746 | 340,000 tested, 1.3% active | Potency, µM (highest dose often 114 µM), for inactives: at the highest dose activity change, negative = inhibition, usual class: inhibitors | Pol beta primer extension/strand displacement, fluorescence kinetic; note: % is set by controls: 0 for no effect and ±100 for the full control effect
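Human Pol beta at 10 nM; strand-displacement substrate 50 nM final. Compound exposure 15 min at room temperature before start, reaction 10 min at room temperature.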
POLH inh: inhibitors of human DNA polymerase eta; Q9Y253; recombinant Pol eta, fluorescent DNA replication assay; Potency, µM (titrated, usually from 114 µM), for inactives: at the highest dose activity change, negative = inhibition, hits mostly inhibitors; 390,000 tested, 1.2% active; AID 588591; note: % is set by controls: 0 for no effect and ±100 for the full control effect
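Pol eta (10 nM) was preincubated with compounds for 15 min at room temperature, after which fluorescent replication substrate (50 nM final) was added to start the reaction. Fluorescence was read kinetically at 0 and 10 min.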
TDP1 inh: TDP1 (human) enzyme inhibition | Q9NUW8 | recombinant TDP1, AlphaScreen DNA substrate cleavage | Potency, µM (highest dose often 130 µM), for inactives: at the highest dose activity change, negative = inhibition, hits mostly inhibitors | 350,000 tested, 0.28% active | AID 485290; note: % is set by controls: 0 for no effect and ±100 for the full control effect; nearly all actives have a fitted effect of over 40% in size
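E. coli-derived human Tdp1, 1 nM final. Cpd preinc 15 min RT; substrate 15 nM final, 5 min RT; AS bead mix 10 ug/ml final, 10 min RT. Signal loss = tyrosine-FITC cleavage. No-enzyme wells = max signal.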
The depositor's hits bear a star; ? = inconclusive; . = no result shown; [ ] = another dose, or the depositor's remark. In the library only some 2.4% were active in any assay of this set; here they are far more common. Calls come from the whole dose curve; as a rule, active = well fitted curve in the direction sought with a large enough effect; inconclusive = small, poorly fitted or top-dose-only effect, or another doubt; inactive = no such curve, though single readings can be large; an effect the other way counts as inactive or inconclusive. Potency is the fitted concentration of half-maximal effect.

SMILES	POLI inh	Pol kappa inh	FEN1 inhibitor	POLB inh	POLH inh	TDP1 inh
C/C=C/C=C/C(=O)N1CC2(CC(c3cccc(NC(=O)/C=C/C)c3)=NO2)C[C@@H]1C(N)=O (some centres not stated)	40µM*	?	-15%	-1%	?	-2%
CCCN(CCC)c1ccc(/C=C/c2sc3ccccc3[n+]2CCCCI)cc1	79µM*	?	?	.	.	.
O=C(O)c1cccnc1SCC(=O)N1CCCc2ccccc21	?	-38%	-14%	?	20µM*	.
Cc1ccc(N2CC(C(=O)Nc3ccc(S(=O)(=O)NCC4CCCO4)cc3)CC2=O)cc1 (configuration not stated)	?	-6%	10%	56µM*	-11%	2%
Oc1ccccc1/C=N/n1c(-c2ccccc2)n[nH]c1=S	149%	-13%	6%	-3%	-16%	.
O=C(Nc1nc2ccc(Cl)cc2s1)c1ccc(N2CCCCC2)c([N+](=O)[O-])c1	-1%	-8%	-5%	21%	0%	8%
NC(=O)COc1ccccc1C(=O)Nc1ccccc1	41%	-12%	14%	.	.	.
Cc1cc2c(NC(=O)Nc3ccccc3)cccc2nn1	133%	2%	-6%	-2%	-10%	-7%
C#CCNC(=O)C1=C[C@H](c2ccc3c(c2)OCO3)C[C@H](OCCCCO)O1	35µM*	-30%	6%	.	50µM*	.
Cc1cc(C(=O)N2CCN(c3ccccc3)CC2)c2c(C)nn(-c3cccc(F)c3)c2n1	12%	4%	6%	2%	-12%	-2%
COC(=O)c1ccc(NC(=O)c2ccccc2OCC(=O)Nc2ccc(Br)cc2)cc1	-3%	7%	7%	.	.	.
COc1cccc(NC(=O)Cn2nnc(C(=O)Nc3ccccc3)c2N)c1	0%	-13%	3%	8%	-5%	2%
N#Cc1ccc(C[C@@H](NS(=O)(=O)c2ccc(C(=O)O)cc2)C(=O)O)cc1	.	.	.	.	.	9%
O=C(/C=C/c1c(F)cccc1Cl)N1CCOCC1	18%	5%	0%	32µM*	-19%	0%
CCN(c1ccccc1)C(CNS(=O)(=O)c1ccccc1)c1ccccc1 (configuration not stated)	-12%	-19%	-8%	-12%	.	0%
COc1cc(C2Nc3cccc4cccc(c34)N2)cc(OC)c1O	?	-6%	-15%	45µM*	?	3%
C[N+](C)(C)c1ccc(/C=C/c2ccnc3ccccc23)cc1	31%	-41%	45µM*	.	.	.
CCN(CCO)c1nc(SC)nc2c1sc1nc(-c3ccco3)c3c(c12)CCC3	?	?	-9%	7.1µM*	-15%	4%
CN(c1ccccc1)S(=O)(=O)c1ccc2[nH]c(=O)oc2c1	11µM*	-28%	-4%	50µM*	32µM*	.
Oc1ccc(N=C/C=C/c2ccc(Br)cc2)cc1-c1nc2ccccc2s1	.	.	.	13µM*	.	-1%
COc1ccc2nc(-c3ccc(N(C)C)cc3)sc2c1	.	.	.	.	.	4%
CS(=O)(=O)c1ccc(/C=C2\C=Cc3ccccc32)cc1	-7%	-10%	-25%	.	.	.
O=C(Cn1cnc2c(cnn2-c2ccc(F)cc2)c1=O)NCc1ccco1	10%	-3%	7%	27%	-15%	2%
CCc1ccccc1NC(=O)Cn1nnc(C(=O)NCc2cccs2)c1N	?	-13%	-7%	?	?	-1%
CN(N=O)C(=O)N[C@H]1[C@@H](O)[C@H](O)[C@H](CO)O[C@@H]1O	.	4%[19.4 µM]	.	.	.	7%[56.1 µM]
SMILES	POLI inh	Pol kappa inh	FEN1 inhibitor	POLB inh	POLH inh	TDP1 inh
CCc1ccc2c(c1)cc(CN(C(=S)Nc1cccc(C)c1)C1CC1)c1nnnn12	100µM*	-14%	-1%	2%	2%	4%
C[N+](C)(CCCCCI)c1ccc(/C=C/c2nc3ccccc3s2)cc1	79µM*	45µM*	?	.	.	.
O=C(C[n+]1ccc2ccccc2c1)c1ccc(O)c(O)c1	?	?	11%	.	.	.
Cc1sc2ccccc2[n+]1C	6%	-4%	4%	.	.	.
O=C1CSC(=S)N1/N=C/c1c(F)cccc1F	?	-12%	-6%	10%	-18%	1%[0.0935 µM]
CC(C)CCNC(=O)CSc1nc2ccccc2nc1Cc1ccccc1	13%	-13%[60.1 µM]	3%	2%	-27%	5%
O=c1cc(O)c2c(=O)n(Cc3ccccc3)c3ccccc3c2o1	?	-8%	?	25µM*	?	4%
O=C(CSc1nc2ccccc2c2nc3ccccc3n12)NCc1ccco1	?	?	?	8.9µM*	?	.
Cc1ccc(C)c(Cn2c(=O)n(CCCCC(=O)NCc3ccccc3Cl)c(=O)c3ccccc32)c1	19%	6%	10%	1%	-16%	-1%
N#Cc1ccsc1NC(=O)COC(=O)c1ccc(Br)o1	25µM*	-42%	?	.	?	-3%
CCC(=O)NCCCC[C@H](NC(=O)OCc1ccccc1)C(=O)Nc1ccc2c(C)cc(=O)oc2c1	.	9%[60.1 µM]	.	.	.	4%
CN(C(=O)CSc1nc(-c2ccc(C(C)(C)C)cc2)c(C#N)c(=O)[nH]1)C1CCCCC1	?	-19%	-35%	?	35µM*	4%
Cc1[nH][nH]c(=O)c1C(c1ccc(N(C)C)c(Br)c1)c1c(C)[nH][nH]c1=O	36%	-5%	14%	40%	-11%	10%
Cc1ccc2nc(-c3ccc(NC(=O)CN4CCN(C(=O)c5ccco5)CC4)cc3)sc2c1	28µM*	45µM*	-3%	32µM*	79µM*	-12%
COC(=O)c1c(SC)nc2ccccc2c1OCc1ccc(Cl)cc1	0%	21%	-15%	1%	-6%	.
Cc1cccn2c(=O)c3cc(S(=O)(=O)c4ccccc4)c(=N)n(Cc4ccco4)c3nc12	4%	-30%	4%	8.9µM*	-1%	1%
Cc1c(C(=O)OC(C)C)sc(NC(=O)C2c3ccccc3Oc3ccccc32)c1C(=O)OC(C)C	89µM*	?	-11%	?	-15%	3%
O=C(O)c1cc(N/N=C/c2ccc(-c3ccc(F)cc3)o2)ccc1Cl	?	-14%	-2%	-12%	?	0%
Cn1c(NCCO)nc2c1c(=O)n(Cc1ccccc1Cl)c(=O)n2C	17%	-5%	-9%	9%	-18%	3%
